According to PubChem BioAssay AID1992 (Sanford-Burnham Center for Chemical Genomics, 2009):
Screen size: about 50,000 compounds; about 350 (0.7%) were called active. Cut-off read from the data, not from the text of the source: active = inhibition above about 60%; inactive = the rest. This excerpt belongs to a sample that is enriched for actives.

target: Dual specificity protein phosphatase 3 (Homo sapiens) (UniProt P51452); assay: VHR1 phosphatase inhibitors, primary screen, biochemical, colorimetric, HTS (AID 1992); conditions: recombinant VHR phosphatase, colorimetric substrate read-out; at 20 µM; active compounds read high
Sequence (P51452 whole entry, looked up): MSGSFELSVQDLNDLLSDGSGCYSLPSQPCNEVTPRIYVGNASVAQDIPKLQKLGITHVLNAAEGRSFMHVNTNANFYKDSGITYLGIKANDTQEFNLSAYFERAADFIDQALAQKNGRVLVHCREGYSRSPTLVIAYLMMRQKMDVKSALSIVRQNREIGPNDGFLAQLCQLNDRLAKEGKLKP

Row | Structure (SMILES) | inhibition
1 | CCOC(=O)C(=O)C1CCc2c([nH]c3ccc(C)cc23)C1=O (configuration not stated) | -0.5% (inactive)
2 | Nc1ccc2nc(Sc3nc4ccc([N+](=O)[O-])cc4s3)sc2c1 | -10.9% (inactive)
3 | Cc1cc(C(=O)N/N=C/c2ccc(Br)c([N+](=O)[O-])c2)n[nH]1 | -1.6% (inactive)
4 | Cc1ccc(/C=C2/C=C(c3ccccc3)OC2=O)o1 | 74.2% (active)
5 | COc1ccc(CCNS(=O)(=O)c2cccc([N+](=O)[O-])c2)cc1 | 8.5% (inactive)
6 | O=C(O)CCCCCN1C(=O)C(=O)/C(=C(/O)c2ccc(F)cc2)C1c1cccc([N+](=O)[O-])c1 (configuration not stated) | 5% (inactive)
7 | CCOC(=O)c1c(NC(=O)C23CC4CC(CC(C4)C2)C3)sc(C(=O)Nc2ccccc2OC)c1C | 120% (active)
8 | CC(=O)N1c2ccc3ccccc3c2C2C=CCC2C1c1ccc(F)cc1 (configuration not stated) | -6.5% (inactive)
9 | CCc1ccc(NC(=O)C(=O)NCCN2CCOCC2)cc1 | 12.8% (inactive)
10 | COc1ccccc1NC(=O)C1=C(C)Nc2sc(C#N)c(N)c2C1c1ccco1 (configuration not stated) | 4.4% (inactive)
11 | O=C(Nc1c(Cl)cccc1Cl)c1ccc(Cl)c(Cl)c1 | -2% (inactive)
12 | O=C(CN(c1cccc(Br)c1)S(=O)(=O)c1ccccc1)N1CCOCC1 | -30.2% (inactive)
13 | CCOC(=O)C1=C(O)/C(=C\c2cccc([N+](=O)[O-])c2)SC1=Nc1ccc(OC)cc1 | -20.7% (inactive)
14 | S=c1n(CN2CCOCC2)nc(-c2ccccc2Cl)n1-c1ccccc1 | -3.8% (inactive)
15 | COc1ccccc1C1CC(c2ccc(F)cc2)=NN1c1ccccc1 (configuration not stated) | -3.2% (inactive)
16 | O=C(NCc1ccccn1)Nc1ccc(Cl)cc1 | 25.4% (inactive)
17 | CCc1cccc(CC)c1NC(=O)c1ccccc1OC | 2.4% (inactive)
18 | C=C(C)COc1ccc2oc(-c3ccccc3)c(C(=O)O)c2c1 | -5.7% (inactive)
19 | CC1CCCC(C)C1NC1=C(Cl)C(=O)c2ccccc2C1=O (configuration not stated) | -2.5% (inactive)
20 | CC1(C)CC(NC(=O)c2ccccc2C(=O)O)CC(C)(C)N1 | -26.8% (inactive)
21 | O=C(CCc1n[nH]c(=O)[nH]c1=O)N/N=C/c1ccc([N+](=O)[O-])cc1 | -17.4% (inactive)
22 | CC(C)(C)c1cc(N2C(=O)C(=O)/C(=C(\O)c3ccccc3)C2c2cccc([N+](=O)[O-])c2)no1 (configuration not stated) | 10.1% (inactive)
23 | COc1cccc(OCCOc2cccc(/C=C3/SC(=S)N(Cc4ccccc4)C3=O)c2)c1 | 112% (active)
24 | O=S(=O)(O)c1nc2ccccc2n1-c1ccccc1 | 91.8% (active)

Row | Structure (SMILES) | inhibition
25 | COc1ccc(N2C(=O)C3C4C=CC(C4=C(C)C)C3C2=O)c([N+](=O)[O-])c1 (configuration not stated) | 4.6% (inactive)
26 | COc1ccc(N2C(=O)C=CC2=O)c([N+](=O)[O-])c1 | 58.9% (active)
27 | NC(=O)C1CCN(S(=O)(=O)c2ccc3ccccc3c2)CC1 | -3.8% (inactive)
28 | CC(=O)N(C1=C(Cl)C(=O)c2ccccc2C1=O)c1cccc(Br)c1 | 84.5% (active)
29 | O=C(NN1CCOCC1)c1cccc(F)c1 | -10.6% (inactive)
30 | COc1ccccc1/C=N/NC(=O)CCc1c(C)n[nH]c1C | -1.8% (inactive)
31 | Cc1ccc(NC(=O)CC2SC(N)=NC2=O)c([N+](=O)[O-])c1 (configuration not stated) | 24.8% (inactive)
32 | COc1ccc(C2=C/C(=C/c3cccc(OC)c3OC(C)=O)C(=O)O2)cc1 | 2.4% (inactive)
33 | Cc1nc2cc(-c3ccc(Br)cc3)[nH]n2c(=O)c1C | 10.2% (inactive)
34 | O=c1[nH]c(=S)n(-c2cccc(Cl)c2)c(O)c1/C=C1/C=CC=N1 | 87.4% (active)
35 | COc1cccc(C2/C(=C(\O)c3ccc(Cl)cc3)C(=O)C(=O)N2c2cccnc2)c1 (configuration not stated) | -0.3% (inactive)
36 | CCOc1cccc2c1NC(C)(C)C(=S)C2=C1SC(C(=O)OC)=C(C(=O)OC)S1 | -4.6% (inactive)
37 | Cc1ccc(S(=O)(=O)c2ccc(Oc3ccc(Cl)cc3)cc2)cc1 | -26.6% (inactive)
38 | COc1ccc(OC)c(-n2c(O)c(C=Nc3cccc(C)c3)c(=O)[nH]c2=O)c1 | -17.5% (inactive)
39 | O=[N+]([O-])c1nonc1NCn1nnc2ccccc21 | -8% (inactive)
40 | CCOC(=O)Cc1csc(NC(=O)COc2cc(C)ccc2C(C)(C)C)n1 | 5.7% (inactive)
41 | COc1ccc([N+](=O)[O-])cc1NC(=O)CCc1ccccc1 | -10.6% (inactive)
42 | CCOC(=O)c1sc(C)c(C(N)=O)c1N | 0.2% (inactive)
43 | Cc1ccccc1NCC(=O)N/N=C\c1cc([N+](=O)[O-])cc(Br)c1O | 31.8% (inactive)
44 | Cc1cc(NC(=O)C2CCCCC2)cc(C)c1O | -10.1% (inactive)
45 | Cc1cc2c(cc1C)NC(CC(=O)Nc1ccccc1C(F)(F)F)C(=O)N2 (configuration not stated) | -0.3% (inactive)
46 | COc1ccc(N/C(C)=C/C(=O)c2ccc(F)cc2)cc1 | -8.4% (inactive)
47 | Cc1cc(C)c2nc3s/c(=C\c4ccc(-c5ccccc5C(=O)O)o4)c(=O)n3c2c1 | 69.3% (active)
48 | O=C1C(=O)N(Cc2ccccc2)C2C=CC=CC12 (configuration not stated) | 7.6% (inactive)

Row | Structure (SMILES) | inhibition
49 | O=C(Nc1cccc2ccccc12)c1ccc(-c2ccccc2)cc1 | -1.1% (inactive)
50 | CC(C)(C)c1cc(Br)ccc1OCC(=O)Nc1ccccc1[N+](=O)[O-] | -0.7% (inactive)
51 | Cc1ccc(S(=O)(=O)NCCNS(C)(=O)=O)cc1[N+](=O)[O-] | -9.6% (inactive)
52 | Cc1[nH]n(-c2ccc(Cl)cc2)c(=O)c1/C=N/NC(=O)c1ccccc1[N+](=O)[O-] | -37.1% (inactive)
53 | CCOc1ccc(-c2cc(C(=O)Nc3ccncc3)c3ccccc3n2)cc1 | -20.9% (inactive)
54 | CC(=O)Nc1ccc(N2C(=O)C3C4C=CC(CC4)C3C2=O)cc1 (configuration not stated) | -14% (inactive)
55 | CCOC(=O)c1c(N2C(=O)C3CC(C)=C(C)CC3C2=O)sc2c1CCCC2 (configuration not stated) | -3.1% (inactive)
56 | CCCCCCOc1ccc(/C=C2/C(=O)ON=C2c2ccccc2)cc1 | 1.2% (inactive)
57 | CC1=NN(c2cccc(Cl)c2)C(=O)/C1=C\c1c(C)[nH]n(-c2ccccc2)c1=O | -29.9% (inactive)
58 | CCOC(=O)c1c(NC(=O)c2ccc(OC)c(OC)c2)sc(C(=O)Nc2ccc(C)cc2C)c1C | -18.8% (inactive)
59 | O=C(NCCCn1ccnc1)c1cc2c(ccc3ccccc32)oc1=O | -14.2% (inactive)
60 | Cc1cccc(NC(=O)CCCOc2ccccc2)c1C | -23.5% (inactive)
61 | CC(C)CN1C(=O)/C(=C/c2cccc(Oc3ccccc3)c2)SC1=S | -0.1% (inactive)
62 | COc1cccc(N2C(=O)C=CC2=O)c1 | 49.6% (inactive)
63 | CC(C)(C)c1ccc(/C=N/NC(=O)Cc2cccc3ccccc23)cc1 | -3.8% (inactive)
64 | O=C(Nc1ccccc1C(=O)O)c1ccc(NC(=O)c2cccs2)cc1 | -7.6% (inactive)
65 | Cc1ccc(-c2cc(C(=O)N3CC(C)CC(C)C3)c3ccccc3n2)cc1C (configuration not stated) | 30.2% (inactive)
66 | Cc1ccc(C2=C/C(=C\c3cccnc3)C(=O)O2)cc1 | 14.8% (inactive)
67 | Cc1cc(Cl)ccc1NC1=CC(=O)CC(c2ccccc2)C1 (configuration not stated) | -7.1% (inactive)
68 | CCn1c(=O)c(C(=O)Nc2ccccc2Br)c(O)c2ccccc21 | -20.9% (inactive)
69 | COc1cc(NC(=O)c2ccc(-c3ccc([N+](=O)[O-])cc3C)o2)ccc1NC(=O)c1ccco1 | -3.8% (inactive)
70 | O=C(O)c1cc(-c2ccc(/C=N/Nc3ccc(Cl)c(Cl)c3)o2)ccc1Cl | 89.1% (active)
71 | O=C1C=CC(=O)N1Nc1c(Cl)cc(Cl)cc1Cl | 102% (active)
72 | COc1ccccc1-n1c(=S)[nH]c2ccccc2c1=O | 5.2% (inactive)
